This is part of a sample that, as a whole, favours compounds with a hit. Of some 83,000 tested, about 20% had one in any assay.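 Assay: single dose, 48 h. Readout: percent growth (0 = no net growth; negative = cell death). Active: <10.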 Unmarked numbers belong to inactive results. Active and inactive are the calls of the source.

Among the data in PubChem BioAssay (NCI) are growth values, retold here.

The first assay relates to 786-0 renal. Description: NCI-60 one-dose screen, 48 h (100 = growth as untreated, 0 = no growth, -100 = all killed). The following applies: 10 µM unless noted.
On to `Cn1c2c(Cl)c(Cl)ccc2c2ccn3c(=O)c4ccccc4nc3c21`, for which the growth was 99.2%.
As for `CCOC(=O)Cc1cnn(C)c1NC(=O)c1ccc(Cl)cc1NC(C)=O`, the growth was 98.4%.
Turning to `COc1ccc(-c2cc(NC(=O)Nc3ccc(O)cc3)no2)cc1`, the growth was 77.3%.
As for `S=c1[nH]nc(CSc2ncnc3c2c(-c2ccccc2)cn3-c2ccc(Cl)cc2)o1`, the growth is 102%.
With `COc1c(Cl)cc(Cl)cc1Cl`, the growth is 112%.
In the case of `COc1ccc(-c2nn(-c3ccccc3)cc2/C=C/C(=O)OCc2cn(-c3ccc(F)c(Cl)c3)nn2)cc1`, the growth is 101%.
On the same count and under the same terms, as for `COc1ccc2c(c1)C(=O)/C(=C/c1cccc(OCC(=O)Nc3nc4c(s3)CCCC4)c1)O2`, the figure is 63.3%; as for `CCN(CC)CC(C)Nc1ccc([N+](=O)[O-])c2sc3ccccc3c(=O)c12` (configuration not stated), 16.3%; as for `Cc1nn(-c2ccccc2)c2nc(C)n(-c3ccc(Br)cc3)c(=O)c12`, 43.3%.
In the case of `OC(c1cc(-c2ccccc2)nc2ccc(Cl)cc12)C1CCCCN1` (configuration not stated), the growth was 66.8%.
In the case of `COc1ccc(S(=O)(=O)NCCNc2nccc(-c3c(-c4cccc([N+](=O)[O-])c4)nc4sccn34)n2)cc1`, the growth was 87.9%.
As for `COc1ccc(Cl)cc1Nc1nc(C(F)(F)F)ccc1C(=O)N/N=C/c1cccnc1`, the growth was 18.7%.
The same measure, in the same setting: the value for `COc1ccc(-c2nn(-c3ccccc3)cc2/C=C2\SC(=O)NC2=O)cc1` was 81.1%.
As for `Cc1ccc2c(c1)C(=O)c1c-2c(OCCCN(C)C)nc2ccccc12`, the growth is 44.7%.
In the case of `Cc1ccc(-c2nc(/C=N/Nc3cc(C)nc4ccc(Br)cc34)c(C)o2)cc1`, the growth was -67% (active).
For the compound `CCCCNP1(NCCCC)=NP(NCCCC)(NCCCC)=NP(NCCCC)(NCCCC)=NP(NCCCC)(NCCCC)=N1`, the growth was -6.24% (active).
As to `COc1ccc(-n2cc(-c3ccccc3)c3c(SCC(=O)N/N=C/c4ccc([N+](=O)[O-])cc4)ncnc32)cc1`, the growth is 95.3%.
For `Nc1cccc(-c2nc3sccn3c2-c2ccnc(NCCCNS(=O)(=O)c3ccc(C(F)(F)F)cc3)n2)c1`, the growth was 23.6%.
On the same count and under the same terms, the value for `CCN(CC)CC(O)c1cc(-c2ccc(Cl)cc2)nc2c(C)c(Cl)ccc12` (configuration not stated) was -95.9% (active); that for `O=C1/C(=C/c2ccc(F)cc2)CN(C(=O)CCN2CCC(=NO)CC2)C/C1=C\c1ccc(F)cc1` was -44.7% (active); that for `CC(C)C1=C[C@@]23CC[C@@H]4[C@](C)(CCC[C@@]4(C)C(=O)OCC#CCN4CCCC4)[C@H]2C[C@@H]1[C@H]1C(=O)OC(=O)[C@H]13` was 103%.
As for `Cc1ccc2c(c1)C(=O)/C(=C/c1ccc(OCC(=O)c3ccccc3)cc1)O2`, the growth is 86.8%.
As to `Cc1ccc2c(c1)n([O-])c1cc(Cl)ccc1[n+]2=O`, the growth was 91.3%.
Regarding `COc1ccccc1/C=C(/C(=O)c1ccccc1)c1ccccc1`, the growth is 103%.
`COc1nc2c(cc1S(=O)(=O)c1ccccc1)CCc1c-2cnn1-c1ccc(Cl)cc1`: the growth was 79.5%.
As for `CNc1cc2nc3cc(NC)c(C)cc3cc2cc1C`, the growth was 12.9%.
For `Nc1c(C(=O)Nc2ccccc2)sc2nc3c(cc12)CN(CCc1ccccc1)CC3`, the growth is 101%.
The same measure, in the same setting: the value for `CC(C)[C@@H]1CC[C@]2(C(=O)NCCCCN=C(N)N)CC[C@]3(C)[C@H](CC[C@@H]4[C@@]5(C)CCC(=O)C(C)(C)[C@@H]5CC[C@]43C)[C@@H]12` was 70.7%.
As to `CCOC(=O)c1cnc2ccc(Br)cc2c1Nc1cccc(S(=O)(=O)NC)c1`, the growth is 103%.

Another assay has as its system COLO 205 colon. The assay is described as above. To be noted: 10 µM unless noted.
In the case of `Cc1cc(-c2nc3ccccc3s2)ccc1NC(=O)COc1ccc(Cl)cc1`, the growth is 110%.
As to `C[C@H](CCC(=O)O)[C@H]1CC[C@H]2[C@@H]3CC[C@@H]4/C(=C\c5ccco5)C(=O)/C(=C\c5ccco5)C[C@]4(C)[C@H]3CC[C@]12C`, the growth was 87.3%.
As for `COc1cc2c(c(OC)c1OC)-c1ccc(N=NC(N)=S)c(=O)cc1[C@@H](NC(C)=O)CC2`, the growth was -73.6% (active).
Take `c1ccc(CSc2ncnc3nc[nH]c23)nc1`: the growth is 121%.
As to `CC(=O)Nc1ccc2c(c1)c(NC(C)=O)nn2C(=O)Nc1ccc(Cc2ccccc2)cc1`, the growth was 102%.
Take `COc1cc2c(=O)n(CC3CCCCC3)c3c4cc[nH]c4ncc3c2cc1OC`: the growth was 6.79% (active).
The same measure, in the same setting: as for `COC1/C=C\OC2(C)Oc3c(C)c(O)c4c(O)c(c(CN(C)CCO)c(O)c4c3C2=O)NC(=O)/C(C)=C\C=C/C(C)C(O)C(C)C(O)C(C)C(OC(C)=O)C1C` (configuration not stated), the figure is 108%; as for `Cc1cc(N/N=C/c2nc(-c3ccc(Cl)cc3)oc2C)c2cc(Cl)ccc2n1`, 83.7%; as for `C=C1CC[C@@H]2[C@](C)(COC(C)=O)[C@H](OC(C)=O)CC[C@@]2(C)[C@@H]1CC(NCc1ccc(F)cc1)C1=CCOC1=O` (some centres not stated), 42.2%.
Regarding `Cn1c2c(Cl)c(Cl)ccc2c2ccn3c(=O)c4ccccc4nc3c21`, the growth is 100%.
In the case of `CCOC(=O)Cc1cnn(C)c1NC(=O)c1ccc(Cl)cc1NC(C)=O`, the growth is 110%.
As to `COc1ccc(-c2cc(NC(=O)Nc3ccc(O)cc3)no2)cc1`, the growth is 105%.
As to `S=c1[nH]nc(CSc2ncnc3c2c(-c2ccccc2)cn3-c2ccc(Cl)cc2)o1`, the growth is 99.1%.
`COc1c(Cl)cc(Cl)cc1Cl`: the growth is 116%.
The same measure, in the same setting: as for `COc1ccc(-c2nn(-c3ccccc3)cc2/C=C/C(=O)OCc2cn(-c3ccc(F)c(Cl)c3)nn2)cc1`, the figure is 104%; as for `COc1ccc2c(c1)C(=O)/C(=C/c1cccc(OCC(=O)Nc3nc4c(s3)CCCC4)c1)O2`, -3.43% (active).
For the compound `CCN(CC)CC(C)Nc1ccc([N+](=O)[O-])c2sc3ccccc3c(=O)c12` (configuration not stated), the growth was 10.8%.
In the case of `Cc1nn(-c2ccccc2)c2nc(C)n(-c3ccc(Br)cc3)c(=O)c12`, the growth is 1.32% (active).
Turning to `OC(c1cc(-c2ccccc2)nc2ccc(Cl)cc12)C1CCCCN1` (configuration not stated), the growth was -60.9% (active).
The same measure, in the same setting: the value for `COc1ccc(S(=O)(=O)NCCNc2nccc(-c3c(-c4cccc([N+](=O)[O-])c4)nc4sccn34)n2)cc1` was 95.1%; that for `COc1ccc(Cl)cc1Nc1nc(C(F)(F)F)ccc1C(=O)N/N=C/c1cccnc1` was 44.5%; that for `COc1ccc(-c2nn(-c3ccccc3)cc2/C=C2\SC(=O)NC2=O)cc1` was 123%.
`Cc1ccc2c(c1)C(=O)c1c-2c(OCCCN(C)C)nc2ccccc12`: the growth is -30.6% (active).
Still for that read-out and setting: the value for `Cc1ccc(-c2nc(/C=N/Nc3cc(C)nc4ccc(Br)cc34)c(C)o2)cc1` was -68.6% (active); that for `CCCCNP1(NCCCC)=NP(NCCCC)(NCCCC)=NP(NCCCC)(NCCCC)=NP(NCCCC)(NCCCC)=N1` was -26.2% (active); that for `COc1ccc(-n2cc(-c3ccccc3)c3c(SCC(=O)N/N=C/c4ccc([N+](=O)[O-])cc4)ncnc32)cc1` was 109%.
As to `Nc1cccc(-c2nc3sccn3c2-c2ccnc(NCCCNS(=O)(=O)c3ccc(C(F)(F)F)cc3)n2)c1`, the growth is 6.24% (active).
The same measure, in the same setting: the value for `CCN(CC)CC(O)c1cc(-c2ccc(Cl)cc2)nc2c(C)c(Cl)ccc12` (configuration not stated) was -100% (active); that for `O=C1/C(=C/c2ccc(F)cc2)CN(C(=O)CCN2CCC(=NO)CC2)C/C1=C\c1ccc(F)cc1` was -81.9% (active).
Consider `CC(C)C1=C[C@@]23CC[C@@H]4[C@](C)(CCC[C@@]4(C)C(=O)OCC#CCN4CCCC4)[C@H]2C[C@@H]1[C@H]1C(=O)OC(=O)[C@H]13`, for which the growth was 111%.
As for `Cc1ccc2c(c1)C(=O)/C(=C/c1ccc(OCC(=O)c3ccccc3)cc1)O2`, the growth was 107%.
Regarding `Cc1ccc2c(c1)n([O-])c1cc(Cl)ccc1[n+]2=O`, the growth is 108%.
For the compound `COc1ccccc1/C=C(/C(=O)c1ccccc1)c1ccccc1`, the growth was 122%.
Take `COc1nc2c(cc1S(=O)(=O)c1ccccc1)CCc1c-2cnn1-c1ccc(Cl)cc1`: the growth is 118%.
As for `CNc1cc2nc3cc(NC)c(C)cc3cc2cc1C`, the growth was -39.1% (active).
Consider `Nc1c(C(=O)Nc2ccccc2)sc2nc3c(cc12)CN(CCc1ccccc1)CC3`, for which the growth is 116%.
For `CC(C)[C@@H]1CC[C@]2(C(=O)NCCCCN=C(N)N)CC[C@]3(C)[C@H](CC[C@@H]4[C@@]5(C)CCC(=O)C(C)(C)[C@@H]5CC[C@]43C)[C@@H]12`, the growth is 2.37% (active).
Same read-out and setting: as for `CCOC(=O)c1cnc2ccc(Br)cc2c1Nc1cccc(S(=O)(=O)NC)c1`, the figure is 128%.
